This note sets out measurements from PMC7862700, “An all-to-all approach to the identification of sequence-specific readers for epigenetic DNA modifications on cytosine”.

Common to all, as to experiment: DAPPL (digital affinity profiling via proximity ligation, sequencing); 10 mM Tris-HCl pH 7.5, 50 mM NaCl, 1 mM DTT, 4% glycerol, room temperature, 30 min; GST-TFs on glutathione beads, 16-mer random dsDNA library, 0.1% formaldehyde crosslink after washing; high values mean tight binding
In one assay the target is T1, FEV (Homo sapiens, UniProt Q99581 1-238).
T1 sequence: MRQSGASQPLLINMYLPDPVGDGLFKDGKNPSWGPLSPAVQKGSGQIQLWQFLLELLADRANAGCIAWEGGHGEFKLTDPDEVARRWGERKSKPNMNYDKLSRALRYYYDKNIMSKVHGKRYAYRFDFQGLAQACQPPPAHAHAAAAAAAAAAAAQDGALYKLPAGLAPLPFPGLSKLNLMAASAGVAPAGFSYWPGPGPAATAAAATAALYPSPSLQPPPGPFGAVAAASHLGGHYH
As to conditions: protein: recombinant; tags: N-terminal GST; dsDNA, one strand shown. Summed up:
(§1)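 Binding signal is each hexamer's read frequency for a factor divided by its frequency in the tag-only sample. The factors were GST-fused human transcription factors from yeast, captured on glutathione beads, DNA-barcoded and pooled with that sample. Pools were incubated with 200 nmole of a random double-stranded 16-mer DNA library in Tris/NaCl/DTT/glycerol buffer at room temperature for 30 min, then washed, crosslinked with 0.1% formaldehyde, proximity-ligated with BsaI/T4 ligase (1 h, 37 °C), PCR-amplified and sequenced on an Illumina NextSeq500.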

The next assay has as its target ETV5 (Homo sapiens, UniProt P41161 1-510). As to conditions: protein: recombinant; tags: N-terminal GST; dsDNA, one strand shown. Summed up:
as §1

For another assay, the target named is HSF1 (Homo sapiens, UniProt Q00613 1-529). As to conditions: protein: recombinant; tags: N-terminal GST; chain copies: 3; dsDNA, one strand shown. Summed up:
as §1

The target in the next assay is T2, SPIC (Homo sapiens, UniProt Q8N5J4 1-248).
T2 sequence: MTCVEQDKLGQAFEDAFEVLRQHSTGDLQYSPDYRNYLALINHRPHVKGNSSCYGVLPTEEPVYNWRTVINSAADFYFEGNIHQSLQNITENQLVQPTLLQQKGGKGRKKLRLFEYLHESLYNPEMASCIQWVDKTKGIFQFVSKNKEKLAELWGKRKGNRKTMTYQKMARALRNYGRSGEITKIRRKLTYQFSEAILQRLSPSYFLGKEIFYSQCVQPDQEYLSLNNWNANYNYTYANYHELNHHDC
As to conditions: protein: recombinant; tags: N-terminal GST; dsDNA, one strand shown. Summed up:
as §1

The target in another assay is ELF4 (Homo sapiens, UniProt Q99607 1-663). As to conditions: protein: recombinant; tags: N-terminal GST; dsDNA, one strand shown. Summed up:
as §1

The next assay has as its target T3, ELK4 (Homo sapiens, UniProt P28324-2 1-405).
T3 sequence: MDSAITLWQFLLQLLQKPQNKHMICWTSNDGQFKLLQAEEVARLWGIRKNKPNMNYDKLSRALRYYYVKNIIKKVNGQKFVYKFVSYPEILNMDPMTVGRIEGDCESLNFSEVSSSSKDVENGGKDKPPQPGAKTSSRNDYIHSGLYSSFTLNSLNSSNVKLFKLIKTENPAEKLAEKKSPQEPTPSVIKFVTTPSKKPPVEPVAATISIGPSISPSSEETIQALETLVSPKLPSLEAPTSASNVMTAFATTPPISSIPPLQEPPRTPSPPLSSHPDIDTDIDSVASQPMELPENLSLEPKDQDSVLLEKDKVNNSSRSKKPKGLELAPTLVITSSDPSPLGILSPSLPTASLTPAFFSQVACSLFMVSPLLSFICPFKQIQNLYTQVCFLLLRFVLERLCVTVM
As to conditions: protein: recombinant; tags: N-terminal GST; dsDNA, one strand shown. Summed up: as §1

Another assay addresses T4, ETV2 (Homo sapiens, UniProt O00321 1-342).
T4 sequence: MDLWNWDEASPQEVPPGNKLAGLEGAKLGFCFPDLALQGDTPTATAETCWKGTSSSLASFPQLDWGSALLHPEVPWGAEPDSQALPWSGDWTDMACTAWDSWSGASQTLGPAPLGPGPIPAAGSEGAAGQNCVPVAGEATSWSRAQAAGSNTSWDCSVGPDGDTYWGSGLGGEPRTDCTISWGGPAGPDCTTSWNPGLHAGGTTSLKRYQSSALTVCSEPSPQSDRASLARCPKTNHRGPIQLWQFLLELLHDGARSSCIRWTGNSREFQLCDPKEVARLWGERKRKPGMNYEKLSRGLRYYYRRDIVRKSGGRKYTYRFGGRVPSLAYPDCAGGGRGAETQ
As to conditions: protein: recombinant; tags: N-terminal GST; dsDNA, one strand shown. Summed up: as §1

The target of a further assay is T5, ELF3 (Homo sapiens, UniProt P78545 1-371).
T5 sequence: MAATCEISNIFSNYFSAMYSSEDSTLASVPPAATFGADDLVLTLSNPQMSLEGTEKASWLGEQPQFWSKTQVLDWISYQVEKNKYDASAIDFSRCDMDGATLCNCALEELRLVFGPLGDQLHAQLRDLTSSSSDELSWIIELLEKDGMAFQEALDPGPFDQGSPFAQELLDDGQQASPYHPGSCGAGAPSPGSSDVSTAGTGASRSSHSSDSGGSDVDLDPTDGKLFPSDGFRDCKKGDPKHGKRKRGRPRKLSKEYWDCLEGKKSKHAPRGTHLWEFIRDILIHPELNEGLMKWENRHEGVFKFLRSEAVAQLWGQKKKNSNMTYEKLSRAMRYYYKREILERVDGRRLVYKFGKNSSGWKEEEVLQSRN
As to conditions: protein: recombinant; tags: N-terminal GST; dsDNA, one strand shown. Summed up:
as §1

The next assay has as its target CRX (Homo sapiens, UniProt O43186 1-299). As to conditions: protein: recombinant; tags: N-terminal GST; dsDNA, one strand shown. Summed up:
as §1

The target of the next assay is ETV1 (Homo sapiens, UniProt P50549 1-477). As to conditions: protein: recombinant; tags: N-terminal GST; dsDNA, one strand shown. Summed up: as §1
The target of another assay is T6, ERF (Homo sapiens, UniProt P50548 1-548).
T6 sequence: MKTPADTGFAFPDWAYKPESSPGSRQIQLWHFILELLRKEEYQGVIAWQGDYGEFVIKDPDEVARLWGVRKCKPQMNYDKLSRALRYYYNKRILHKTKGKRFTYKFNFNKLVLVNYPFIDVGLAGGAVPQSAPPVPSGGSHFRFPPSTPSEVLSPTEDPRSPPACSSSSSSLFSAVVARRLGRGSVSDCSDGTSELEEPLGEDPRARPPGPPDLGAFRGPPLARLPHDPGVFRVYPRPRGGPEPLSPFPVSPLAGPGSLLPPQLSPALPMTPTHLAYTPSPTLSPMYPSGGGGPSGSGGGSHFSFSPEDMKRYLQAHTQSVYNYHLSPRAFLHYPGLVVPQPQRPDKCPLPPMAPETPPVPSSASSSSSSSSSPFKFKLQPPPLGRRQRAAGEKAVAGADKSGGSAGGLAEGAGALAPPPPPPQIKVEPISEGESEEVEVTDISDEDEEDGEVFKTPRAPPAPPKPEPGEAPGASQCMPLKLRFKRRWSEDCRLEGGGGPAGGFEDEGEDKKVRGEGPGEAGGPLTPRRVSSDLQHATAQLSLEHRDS
As to conditions: protein: recombinant; tags: N-terminal GST; dsDNA, one strand shown. Summed up:
as §1

The target in the next assay is T7, ETV3L (Homo sapiens, UniProt Q6ZN32 1-361).
T7 sequence: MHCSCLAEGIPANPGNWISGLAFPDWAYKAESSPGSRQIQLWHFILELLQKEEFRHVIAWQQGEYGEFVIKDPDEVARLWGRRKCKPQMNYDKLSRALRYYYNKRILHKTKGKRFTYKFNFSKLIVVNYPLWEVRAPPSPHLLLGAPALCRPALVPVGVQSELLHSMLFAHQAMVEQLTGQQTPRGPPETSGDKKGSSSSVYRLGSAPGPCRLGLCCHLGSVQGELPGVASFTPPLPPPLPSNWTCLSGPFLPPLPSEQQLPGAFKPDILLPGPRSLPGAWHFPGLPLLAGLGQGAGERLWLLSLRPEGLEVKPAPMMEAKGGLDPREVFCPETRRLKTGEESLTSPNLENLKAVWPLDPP
As to conditions: protein: recombinant; tags: N-terminal GST; dsDNA, one strand shown. Summed up: as §1

The target in another assay is T8, ETS2 (Homo sapiens, UniProt P15036 1-469).
T8 sequence: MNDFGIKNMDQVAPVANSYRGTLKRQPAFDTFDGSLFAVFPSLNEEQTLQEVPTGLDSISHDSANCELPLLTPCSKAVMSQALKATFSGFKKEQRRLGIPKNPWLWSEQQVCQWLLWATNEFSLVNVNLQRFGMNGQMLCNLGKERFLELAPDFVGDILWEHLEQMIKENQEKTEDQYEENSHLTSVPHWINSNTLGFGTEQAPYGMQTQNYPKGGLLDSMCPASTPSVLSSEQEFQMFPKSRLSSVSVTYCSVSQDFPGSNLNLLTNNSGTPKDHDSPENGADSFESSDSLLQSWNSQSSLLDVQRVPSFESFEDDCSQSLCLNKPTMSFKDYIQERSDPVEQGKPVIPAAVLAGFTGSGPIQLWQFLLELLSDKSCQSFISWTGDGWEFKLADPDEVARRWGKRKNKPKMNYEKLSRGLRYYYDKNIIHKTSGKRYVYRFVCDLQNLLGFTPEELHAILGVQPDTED
As to conditions: protein: recombinant; tags: N-terminal GST; dsDNA, one strand shown. Summed up:
as §1

In the next assay the target is T9, SPDEF (Homo sapiens, UniProt O95238 1-335).
T9 sequence: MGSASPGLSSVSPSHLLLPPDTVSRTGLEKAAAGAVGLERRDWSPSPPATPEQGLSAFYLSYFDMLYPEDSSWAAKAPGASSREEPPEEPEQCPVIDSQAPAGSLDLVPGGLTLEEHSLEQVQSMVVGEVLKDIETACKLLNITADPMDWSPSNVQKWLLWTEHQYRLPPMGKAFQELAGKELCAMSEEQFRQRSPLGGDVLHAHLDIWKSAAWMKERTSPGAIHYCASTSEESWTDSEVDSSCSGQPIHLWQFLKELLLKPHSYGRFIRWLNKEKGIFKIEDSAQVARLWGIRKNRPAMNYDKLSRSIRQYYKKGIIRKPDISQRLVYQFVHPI
As to conditions: protein: recombinant; tags: N-terminal GST; dsDNA, one strand shown. Summed up:
as §1

Another assay has as its target T10, ETV7 (Homo sapiens, UniProt Q9Y603 1-341).
T10 sequence: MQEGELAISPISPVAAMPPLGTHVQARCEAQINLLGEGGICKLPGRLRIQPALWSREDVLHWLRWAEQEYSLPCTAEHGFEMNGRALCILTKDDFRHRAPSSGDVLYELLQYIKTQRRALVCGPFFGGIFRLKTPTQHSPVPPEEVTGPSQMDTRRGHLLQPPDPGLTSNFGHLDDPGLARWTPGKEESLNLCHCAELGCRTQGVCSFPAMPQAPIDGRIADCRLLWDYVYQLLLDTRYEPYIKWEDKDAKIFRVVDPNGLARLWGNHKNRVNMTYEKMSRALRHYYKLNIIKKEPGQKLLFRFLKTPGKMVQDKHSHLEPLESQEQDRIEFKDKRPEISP
As to conditions: protein: recombinant; tags: N-terminal GST; dsDNA, one strand shown. Summed up: as §1

For another assay, the target named is T11, ELF5 (Homo sapiens, UniProt Q9UKW6-2 1-255).
T11 sequence: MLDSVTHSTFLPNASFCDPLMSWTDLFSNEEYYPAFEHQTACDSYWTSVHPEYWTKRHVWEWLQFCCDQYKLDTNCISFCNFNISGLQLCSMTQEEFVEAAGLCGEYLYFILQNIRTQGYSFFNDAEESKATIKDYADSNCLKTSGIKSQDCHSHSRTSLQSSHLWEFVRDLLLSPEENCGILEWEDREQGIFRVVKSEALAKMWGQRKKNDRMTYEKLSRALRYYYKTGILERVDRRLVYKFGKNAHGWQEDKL
As to conditions: protein: recombinant; tags: N-terminal GST; dsDNA, one strand shown. Summed up: as §1

The target in the next assay is T12, ETV3 (Homo sapiens, UniProt P41162-2 1-143).
T12 sequence: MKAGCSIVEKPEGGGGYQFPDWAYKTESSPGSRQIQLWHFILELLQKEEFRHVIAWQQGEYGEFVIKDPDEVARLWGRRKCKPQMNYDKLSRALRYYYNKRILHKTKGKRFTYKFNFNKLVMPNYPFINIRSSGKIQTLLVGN
As to conditions: protein: recombinant; tags: N-terminal GST; dsDNA, one strand shown. Summed up:
as §1

Another assay deals with ETV6 (Homo sapiens, UniProt P41212 1-452). As to conditions: protein: recombinant; tags: N-terminal GST; dsDNA, one strand shown. Summed up: as §1
ETV6, sequence (P41212 whole entry): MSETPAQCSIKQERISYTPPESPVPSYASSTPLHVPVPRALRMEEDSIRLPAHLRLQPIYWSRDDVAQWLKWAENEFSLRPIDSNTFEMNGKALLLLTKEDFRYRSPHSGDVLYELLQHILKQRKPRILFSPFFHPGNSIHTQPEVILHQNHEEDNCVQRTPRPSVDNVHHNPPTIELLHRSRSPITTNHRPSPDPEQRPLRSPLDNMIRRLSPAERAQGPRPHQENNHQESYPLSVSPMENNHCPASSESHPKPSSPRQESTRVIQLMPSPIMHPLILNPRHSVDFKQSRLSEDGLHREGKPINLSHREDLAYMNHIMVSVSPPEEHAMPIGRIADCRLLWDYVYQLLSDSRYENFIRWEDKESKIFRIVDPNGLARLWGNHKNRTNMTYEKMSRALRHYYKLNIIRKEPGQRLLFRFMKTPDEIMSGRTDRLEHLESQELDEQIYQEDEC

HSF1, sequence (Q00613 whole entry): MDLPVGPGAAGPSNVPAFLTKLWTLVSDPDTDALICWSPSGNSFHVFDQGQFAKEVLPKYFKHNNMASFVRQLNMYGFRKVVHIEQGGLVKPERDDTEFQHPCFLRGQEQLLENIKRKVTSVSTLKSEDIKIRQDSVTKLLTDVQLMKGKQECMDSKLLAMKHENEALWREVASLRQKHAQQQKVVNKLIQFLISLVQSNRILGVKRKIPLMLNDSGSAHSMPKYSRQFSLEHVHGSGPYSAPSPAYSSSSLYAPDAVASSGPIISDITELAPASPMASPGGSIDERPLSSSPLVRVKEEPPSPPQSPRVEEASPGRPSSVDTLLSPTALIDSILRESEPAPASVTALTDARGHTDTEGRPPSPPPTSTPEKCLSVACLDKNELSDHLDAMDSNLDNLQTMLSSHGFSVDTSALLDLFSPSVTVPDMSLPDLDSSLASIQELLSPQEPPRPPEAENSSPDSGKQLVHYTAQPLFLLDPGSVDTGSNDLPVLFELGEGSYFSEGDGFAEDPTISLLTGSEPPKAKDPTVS
ETV5, sequence (P41161 whole entry): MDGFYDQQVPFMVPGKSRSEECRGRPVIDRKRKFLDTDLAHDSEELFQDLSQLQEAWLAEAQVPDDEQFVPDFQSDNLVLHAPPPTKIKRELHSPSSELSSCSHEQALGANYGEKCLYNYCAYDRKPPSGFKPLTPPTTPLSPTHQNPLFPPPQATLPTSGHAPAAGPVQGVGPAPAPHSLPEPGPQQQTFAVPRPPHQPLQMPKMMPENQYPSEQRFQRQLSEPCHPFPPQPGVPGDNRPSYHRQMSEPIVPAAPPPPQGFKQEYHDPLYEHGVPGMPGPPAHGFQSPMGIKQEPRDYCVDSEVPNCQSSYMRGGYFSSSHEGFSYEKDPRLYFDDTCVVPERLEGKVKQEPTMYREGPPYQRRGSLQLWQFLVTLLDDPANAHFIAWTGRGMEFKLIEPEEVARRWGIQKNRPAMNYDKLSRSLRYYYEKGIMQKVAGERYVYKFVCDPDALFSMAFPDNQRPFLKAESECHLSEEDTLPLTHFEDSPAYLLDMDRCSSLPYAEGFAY
CRX, sequence (O43186 whole entry): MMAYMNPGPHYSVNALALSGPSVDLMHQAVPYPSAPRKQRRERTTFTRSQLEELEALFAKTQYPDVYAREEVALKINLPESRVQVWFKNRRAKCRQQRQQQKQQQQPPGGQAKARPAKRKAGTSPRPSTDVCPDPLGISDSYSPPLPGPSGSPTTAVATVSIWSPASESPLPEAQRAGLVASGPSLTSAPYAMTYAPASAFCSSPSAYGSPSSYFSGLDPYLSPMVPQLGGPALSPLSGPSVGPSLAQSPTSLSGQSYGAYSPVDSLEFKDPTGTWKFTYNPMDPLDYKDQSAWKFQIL
ELF4, sequence (Q99607 whole entry): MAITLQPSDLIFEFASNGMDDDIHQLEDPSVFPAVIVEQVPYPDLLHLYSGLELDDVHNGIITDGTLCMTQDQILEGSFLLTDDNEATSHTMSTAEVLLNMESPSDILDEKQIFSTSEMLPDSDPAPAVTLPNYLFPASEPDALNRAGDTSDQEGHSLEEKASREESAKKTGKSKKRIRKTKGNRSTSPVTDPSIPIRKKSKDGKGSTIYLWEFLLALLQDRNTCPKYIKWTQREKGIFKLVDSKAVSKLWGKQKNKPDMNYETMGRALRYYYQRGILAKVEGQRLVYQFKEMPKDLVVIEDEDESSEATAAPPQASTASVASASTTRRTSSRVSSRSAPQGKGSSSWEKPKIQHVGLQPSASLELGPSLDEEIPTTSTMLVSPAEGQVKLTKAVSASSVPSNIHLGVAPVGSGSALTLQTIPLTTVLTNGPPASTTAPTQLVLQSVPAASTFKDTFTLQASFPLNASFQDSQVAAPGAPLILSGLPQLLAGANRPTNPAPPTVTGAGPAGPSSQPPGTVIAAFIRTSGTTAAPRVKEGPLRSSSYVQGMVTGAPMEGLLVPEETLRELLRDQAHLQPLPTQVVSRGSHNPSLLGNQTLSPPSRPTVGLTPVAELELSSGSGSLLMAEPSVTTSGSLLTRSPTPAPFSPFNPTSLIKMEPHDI
ETV1, sequence (P50549 whole entry): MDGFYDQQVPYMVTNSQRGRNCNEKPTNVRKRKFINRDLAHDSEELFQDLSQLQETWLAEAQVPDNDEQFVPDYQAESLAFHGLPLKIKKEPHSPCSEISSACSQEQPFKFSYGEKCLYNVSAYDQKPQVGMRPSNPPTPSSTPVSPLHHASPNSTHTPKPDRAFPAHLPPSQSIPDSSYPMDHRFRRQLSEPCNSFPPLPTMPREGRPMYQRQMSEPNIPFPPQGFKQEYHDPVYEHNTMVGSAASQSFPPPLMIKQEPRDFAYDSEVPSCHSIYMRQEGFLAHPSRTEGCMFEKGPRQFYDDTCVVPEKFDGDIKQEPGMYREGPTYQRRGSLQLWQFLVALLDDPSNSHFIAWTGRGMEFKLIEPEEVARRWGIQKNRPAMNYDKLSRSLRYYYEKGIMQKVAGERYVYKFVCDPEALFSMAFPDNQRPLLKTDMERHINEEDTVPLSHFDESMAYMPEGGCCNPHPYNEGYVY

For the sequence AATGCC, the binding signal in the assay with FEV is 1.23 fold enrichment (6-mer frequency, TF over GST control); with ETV5, 1.2 fold enrichment (6-mer frequency, TF over GST control); with HSF1 it was 1.07 fold enrichment (6-mer frequency, TF over GST control); with SPIC it was 1.07 fold enrichment (6-mer frequency, TF over GST control); with ELF4 it was 1.21 fold enrichment (6-mer frequency, TF over GST control); in the assay with ELK4, 1.16 fold enrichment (6-mer frequency, TF over GST control). Further, the binding signal in the assay with ETV2 is 1.06 fold enrichment (6-mer frequency, TF over GST control); with ELF3 it was 1.24 fold enrichment (6-mer frequency, TF over GST control); with CRX, 1.16 fold enrichment (6-mer frequency, TF over GST control); with ETV1, 1.11 fold enrichment (6-mer frequency, TF over GST control); with ERF it was 1.12 fold enrichment (6-mer frequency, TF over GST control); with ETV3L it was 1.07 fold enrichment (6-mer frequency, TF over GST control). The binding signal with ETS2 was 1.17 fold enrichment (6-mer frequency, TF over GST control); in the assay with SPDEF it was 1.21 fold enrichment (6-mer frequency, TF over GST control); with ETV7, 1.22 fold enrichment (6-mer frequency, TF over GST control); with ELF5, 1.21 fold enrichment (6-mer frequency, TF over GST control); with ETV3, 1.24 fold enrichment (6-mer frequency, TF over GST control); in the assay with ETV6, 1.19 fold enrichment (6-mer frequency, TF over GST control).
